Values without a mark were called inactive. Inconclusive results are not listed. Activity calls are given as the source filed them. Unless noted, calls come from the whole dose curve; as a rule, active = well fitted curve in either direction with a large enough effect (not every such curve was filed as active); inconclusive = small, poorly fitted or top-dose-only effect, or another doubt; inactive = flat fitted curve, though single readings scatter.
Legend:
[1] = molecular target: Lysosomal acid glucosylceramidase (Homo sapiens) (UniProt P04062); assay: Glucocerebrosidase-p2 (AID 348; in the data active = potency below about 10 µM; note: potency is the fitted concentration of half-maximal effect); details: purified GBA, blue fluorogenic substrate, 40 min
Lysosomal acid glucosylceramidase (Homo sapiens), sequence (P04062 whole entry, looked up): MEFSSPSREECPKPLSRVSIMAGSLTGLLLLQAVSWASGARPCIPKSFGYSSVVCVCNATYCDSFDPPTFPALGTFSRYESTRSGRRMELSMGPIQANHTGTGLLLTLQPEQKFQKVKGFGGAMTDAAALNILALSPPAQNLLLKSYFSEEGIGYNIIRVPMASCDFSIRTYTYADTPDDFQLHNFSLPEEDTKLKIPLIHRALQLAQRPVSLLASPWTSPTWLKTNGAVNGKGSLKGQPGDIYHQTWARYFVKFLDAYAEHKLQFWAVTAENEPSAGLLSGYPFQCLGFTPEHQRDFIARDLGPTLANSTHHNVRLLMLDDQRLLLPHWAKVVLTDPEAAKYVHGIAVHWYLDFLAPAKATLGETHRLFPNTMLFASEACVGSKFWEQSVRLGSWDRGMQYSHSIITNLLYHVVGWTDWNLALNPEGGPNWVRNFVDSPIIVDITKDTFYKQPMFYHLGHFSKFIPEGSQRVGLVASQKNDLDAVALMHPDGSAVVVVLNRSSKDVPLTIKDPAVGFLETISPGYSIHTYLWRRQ
Method in brief: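 Compounds titrated from 0.6 nM upwards against 0.2 nM enzyme in pH 5.9 citric acid/KH2PO4, taurocholate, tween-20; blue fluorogenic substrate 80 uM, 40 min room temperature, stopped and read Ex 365/Em 440 for AC50.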

[2] = AP1 Signaling Pathway (AID 357); details: ME-180 AP-1-bla reporter, EGF-induced, beta-lactamase ratio, 5 h; at 7.69 µM (top of the series) unless noted;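 note: ME-180 reporter cells stimulated with EGF at its EC50 level; % is set by controls: 0 for no effect and ±100 for the full control effect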
Method in brief: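 First, ME-180 AP-1-bla cells were cultured overnight at 37 °C in low-serum Opti-MEM. Next, titrated compounds with EC50 EGF were incubated 5 hours. Finally, CCF4 was added for 2.5 hours and the 460/530 nm ratio recorded.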

[3] = molecular target: Cytochrome P450 1A2 (Homo sapiens) (UniProt P05177); assay: p450-cyp1a2 (AID 410; calls by dose curve; note: potency is the fitted concentration of half-maximal effect;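 for activity change, negative = inhibition: -100% = full effect of reference inhibitor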); details: recombinant CYP1A2, luciferin-ME demethylation, luminescence; series mostly up to 11.4 µM
Cytochrome P450 1A2 (Homo sapiens), sequence (P05177 whole entry, looked up): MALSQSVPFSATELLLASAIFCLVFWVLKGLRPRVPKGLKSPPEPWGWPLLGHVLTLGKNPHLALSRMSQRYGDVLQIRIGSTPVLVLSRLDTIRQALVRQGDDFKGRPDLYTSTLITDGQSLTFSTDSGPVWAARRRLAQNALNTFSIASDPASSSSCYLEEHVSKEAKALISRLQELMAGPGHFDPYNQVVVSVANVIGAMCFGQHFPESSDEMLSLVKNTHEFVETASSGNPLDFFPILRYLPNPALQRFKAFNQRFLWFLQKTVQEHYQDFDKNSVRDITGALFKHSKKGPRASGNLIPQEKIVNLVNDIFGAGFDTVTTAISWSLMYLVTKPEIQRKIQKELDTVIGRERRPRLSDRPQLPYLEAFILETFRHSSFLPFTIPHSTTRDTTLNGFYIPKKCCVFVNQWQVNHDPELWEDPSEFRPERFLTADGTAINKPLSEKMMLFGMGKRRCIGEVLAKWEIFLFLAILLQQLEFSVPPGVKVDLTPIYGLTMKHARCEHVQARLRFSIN
Method in brief: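 20nM CYP1A2 with 100uM Luciferin-ME (at Km) in 100mM KPO4; compound preincubated 10 min, NADPH regeneration added, 60 min at room temperature. Luciferin quantified by luminescence after detection reagent; normalized to 57 uM furafylline.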

[4] = Stat Signaling Pathway (AID 446); details: ME-180 (cervical carcinoma) SIE beta-lactamase reporter, IL-6 stimulated, 5 h; at 7.69 µM (top of the series) unless noted;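 note: ME-180 cervical cancer cells given 40 pM IL-6 alongside compound; SIE-controlled beta-lactamase reporter measured as 460/530 nm FRET emission ratio; % is set by controls: 0 for no effect and ±100 for the full control effect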
Method in brief: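 IL-6/STAT signaling read in ME-180 cells via an SIE beta-lactamase reporter. Stimulus was 40 pM IL-6 (its AC50) for 5 hrs, so both activation and inhibition register.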

[5] = molecular target: Glucocorticoid receptor (Homo sapiens) (UniProt P04150); assay: GR-GFP Redistribution (AID 450;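 active = compounds whose dose series gives a full or clear partial fitted curve of increased nuclear translocation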; note: potency is the fitted concentration of half-maximal effect); details: U2OS GR-GFP nuclear translocation, laser cytometry, 2 h
Glucocorticoid receptor (Homo sapiens), sequence (P04150 whole entry, looked up, the tested form may be a part): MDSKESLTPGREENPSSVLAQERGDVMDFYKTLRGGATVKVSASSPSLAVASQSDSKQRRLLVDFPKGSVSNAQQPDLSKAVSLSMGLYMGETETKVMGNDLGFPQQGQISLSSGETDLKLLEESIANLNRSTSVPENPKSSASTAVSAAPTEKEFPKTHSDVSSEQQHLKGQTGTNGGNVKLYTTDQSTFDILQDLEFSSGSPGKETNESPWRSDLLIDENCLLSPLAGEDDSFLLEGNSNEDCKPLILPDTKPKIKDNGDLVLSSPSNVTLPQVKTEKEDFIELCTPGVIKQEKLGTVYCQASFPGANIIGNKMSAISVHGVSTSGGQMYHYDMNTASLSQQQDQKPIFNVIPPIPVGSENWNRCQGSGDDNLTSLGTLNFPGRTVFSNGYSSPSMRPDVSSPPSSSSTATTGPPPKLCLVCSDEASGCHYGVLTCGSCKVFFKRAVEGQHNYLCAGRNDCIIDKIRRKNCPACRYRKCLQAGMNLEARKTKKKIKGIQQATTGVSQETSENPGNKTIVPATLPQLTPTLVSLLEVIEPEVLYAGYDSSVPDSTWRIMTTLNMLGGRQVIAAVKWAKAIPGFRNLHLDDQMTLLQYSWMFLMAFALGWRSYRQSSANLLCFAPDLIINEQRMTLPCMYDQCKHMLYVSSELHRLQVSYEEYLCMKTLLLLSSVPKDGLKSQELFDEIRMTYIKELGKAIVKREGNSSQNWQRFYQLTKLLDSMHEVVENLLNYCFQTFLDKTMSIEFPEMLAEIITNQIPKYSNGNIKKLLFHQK

[6] = molecular target: Glucocorticoid receptor (Homo sapiens) (UniProt P04150); assay: GR-EFC Redistribution (AID 451; calls by dose curve; note: potency is the fitted concentration of half-maximal effect); details: CHO-K1 GR-EFC translocation, beta-gal luminescence, 2 h
Method in brief: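 CHO-K1 cells stably expressing nuclear-localized β-gal enzyme acceptor and GR fused C-terminally to the enzyme donor fragment; ligand-driven nuclear translocation restores β-gal by complementation. Compounds titrated up to 46 uM final, 2 h at 37 °C; luminescence read.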

[7] = molecular target: Mitogen-activated protein kinase 10 (Mus musculus) (UniProt Q61831); assay: JNK3 AlphaScreen Assay (AID 530); details: JNK3 lysate, c-Jun phosphorylation; series mostly up to 11.4 µM;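 note: kinase came from lysate of stimulated human HepG2 cells; signal reports phosphorylation of biotinylated GST-cJun 1-79 at Ser73 with 10 µM ATP; % is set by controls: 0 for no effect and ±100 for the full control effect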
Method in brief: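 Inhibitors reduce antibody binding to phosphorylated biotin-cJun, lowering AlphaScreen luminescence. Lysates from HepG2 cells pre-activated by IL-1beta plus TNF-alpha supplied JNK3; compounds were titrated.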

[8] = molecular target: 3',5'-cyclic-AMP phosphodiesterase 4B (Homo sapiens) (UniProt Q07343); assay: qHTS Assay for Inhibitors of PDE-IV (AID 607; active = well fitted activation curve with a large enough effect in the main read-out, with a control signal flat, not every such curve was filed as active; note: % of control where 0% means no effect); details: HEK293 ACTOne CNG channel cells, membrane potential fluorescence; series mostly up to 22.9 µM
3',5'-cyclic-AMP phosphodiesterase 4B (Homo sapiens), sequence (Q07343 whole entry, looked up): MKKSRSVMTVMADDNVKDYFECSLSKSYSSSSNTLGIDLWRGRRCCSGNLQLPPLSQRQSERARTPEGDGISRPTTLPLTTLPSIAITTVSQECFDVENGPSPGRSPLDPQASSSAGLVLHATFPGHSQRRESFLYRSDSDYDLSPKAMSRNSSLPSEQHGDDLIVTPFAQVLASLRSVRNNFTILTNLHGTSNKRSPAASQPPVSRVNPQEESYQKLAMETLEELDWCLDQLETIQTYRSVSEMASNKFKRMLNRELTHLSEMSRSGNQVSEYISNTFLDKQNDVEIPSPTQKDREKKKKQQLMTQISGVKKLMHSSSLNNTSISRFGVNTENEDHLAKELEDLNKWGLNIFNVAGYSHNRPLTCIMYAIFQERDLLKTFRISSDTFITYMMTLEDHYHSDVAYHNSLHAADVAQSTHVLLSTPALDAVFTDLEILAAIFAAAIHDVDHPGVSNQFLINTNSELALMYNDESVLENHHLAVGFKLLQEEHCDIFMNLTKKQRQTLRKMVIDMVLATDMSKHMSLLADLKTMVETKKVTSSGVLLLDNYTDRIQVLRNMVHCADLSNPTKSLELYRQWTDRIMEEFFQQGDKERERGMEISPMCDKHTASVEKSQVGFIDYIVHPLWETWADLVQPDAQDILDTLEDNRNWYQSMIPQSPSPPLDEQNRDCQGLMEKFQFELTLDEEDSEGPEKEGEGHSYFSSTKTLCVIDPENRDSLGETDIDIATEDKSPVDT
Method in brief: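 Live HEK293 cells with a modified cyclic nucleotide-gated (CNG) channel report intracellular cAMP via membrane-potential dye fluorescence (ex 535/em 590 nm). Endogenous PDE-IV was targeted. Compounds were tested at up to 22.9 uM final; RO 20-1724 100 uM served as control.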

[9] = molecular target: Cytochrome P450 2C9 (Homo sapiens) (UniProt P11712); assay: qHTS Assay for Inhibitors and Substrates of Cytochrome P450 2C9 (AID 883; active = well fitted curve in the direction sought with a large enough effect; an effect the other way counts as inactive or inconclusive; note: potency is the fitted concentration of half-maximal effect; nearly all actives have a fitted effect of over 60% in size); details: recombinant CYP2C9, luciferin-H luminescence, 60 min; series mostly up to 11.4 µM
Cytochrome P450 2C9 (Homo sapiens), sequence (P11712 whole entry, looked up): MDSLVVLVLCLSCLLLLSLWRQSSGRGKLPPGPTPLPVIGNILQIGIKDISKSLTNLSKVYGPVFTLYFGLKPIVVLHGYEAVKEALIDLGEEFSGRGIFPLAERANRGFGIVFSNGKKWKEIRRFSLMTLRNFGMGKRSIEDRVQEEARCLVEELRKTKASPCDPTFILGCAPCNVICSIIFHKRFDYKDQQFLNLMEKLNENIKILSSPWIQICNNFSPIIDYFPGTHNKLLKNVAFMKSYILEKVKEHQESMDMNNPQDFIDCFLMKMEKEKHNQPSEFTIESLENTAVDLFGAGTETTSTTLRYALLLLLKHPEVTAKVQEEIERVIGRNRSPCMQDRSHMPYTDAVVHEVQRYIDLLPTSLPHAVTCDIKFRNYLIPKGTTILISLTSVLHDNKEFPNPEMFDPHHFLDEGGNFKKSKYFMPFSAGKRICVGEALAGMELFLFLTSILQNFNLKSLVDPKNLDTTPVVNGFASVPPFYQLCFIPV
Method in brief: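 Human CYP2C9 (10nM) hydroxylated Luciferin-H (100uM, at its KM) to luciferin in 25mM KPO4. Compound was preincubated 10 min at 37C, then NADPH regeneration started a 60 min reaction at 37C. Luminescence was read after detection reagent, normalized to 57uM sulphaphenazole.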

[10] = molecular target: Cytochrome P450 3A4 (Homo sapiens) (UniProt P08684); assay: qHTS Assay for Activators of Cytochrome P450 3A4 (AID 885; active = well fitted curve in the direction sought with a large enough effect; an effect the other way counts as inactive or inconclusive; note: nearly all actives have a fitted effect of over 65% in size); details: recombinant CYP3A4, Luciferin-PPXE luminescence, 60 min; series mostly up to 11.4 µM
Cytochrome P450 3A4 (Homo sapiens), sequence (P08684 whole entry, looked up): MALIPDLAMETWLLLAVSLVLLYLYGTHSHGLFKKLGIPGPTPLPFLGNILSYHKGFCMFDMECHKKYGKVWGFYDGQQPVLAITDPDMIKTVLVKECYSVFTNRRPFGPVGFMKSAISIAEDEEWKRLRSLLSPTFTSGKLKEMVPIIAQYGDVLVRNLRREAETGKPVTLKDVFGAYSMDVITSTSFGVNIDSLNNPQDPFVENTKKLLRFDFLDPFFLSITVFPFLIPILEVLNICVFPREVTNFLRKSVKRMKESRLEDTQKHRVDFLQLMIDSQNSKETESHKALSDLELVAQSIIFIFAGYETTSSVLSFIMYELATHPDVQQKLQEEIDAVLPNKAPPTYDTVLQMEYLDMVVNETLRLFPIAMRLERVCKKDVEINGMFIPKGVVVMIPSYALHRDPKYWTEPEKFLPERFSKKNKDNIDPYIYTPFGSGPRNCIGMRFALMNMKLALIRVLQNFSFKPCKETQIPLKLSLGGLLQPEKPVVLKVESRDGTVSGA
Method in brief: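 Quantitative HTS format: compounds preincubated with 20nM human CYP3A4 and Luciferin-PPXE substrate at KM, reaction started by NADPH regeneration, stopped after 60 min, luciferase luminescence read 20 min later.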

[11] = molecular target: Cytochrome P450 3A4 (Homo sapiens) (UniProt P08684); assay: qHTS Assay for Inhibitors and Substrates of Cytochrome P450 3A4 (AID 884; active = well fitted curve in the direction sought with a large enough effect; an effect the other way counts as inactive or inconclusive; note: potency is the fitted concentration of half-maximal effect; nearly all actives have a fitted effect of over 50% in size); details: recombinant CYP3A4, Luciferin-PPXE luminescence; series mostly up to 57.1 µM
Method in brief: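 20 nM human CYP3A4 with 25 uM Luciferin-PPXE (at KM) in 200 mM KPO4, preincubated 10 min with compound; NADPH regeneration started a 60 min RT reaction. Luciferin detected by luminescence, normalized to 57 uM ketoconazole as full inhibition.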

[12] = molecular target: Cytochrome P450 2C19 (Homo sapiens) (UniProt P33261); assay: qHTS Assay for Inhibitors and Substrates of Cytochrome P450 2C19 (AID 899; active = well fitted curve in the direction sought with a large enough effect; an effect the other way counts as inactive or inconclusive; note: potency is the fitted concentration of half-maximal effect; nearly all actives have a fitted effect of over 60% in size); details: recombinant CYP2C19, luciferin-H EGE luminescence; series mostly up to 11.4 µM
Cytochrome P450 2C19 (Homo sapiens), sequence (P33261 whole entry, looked up): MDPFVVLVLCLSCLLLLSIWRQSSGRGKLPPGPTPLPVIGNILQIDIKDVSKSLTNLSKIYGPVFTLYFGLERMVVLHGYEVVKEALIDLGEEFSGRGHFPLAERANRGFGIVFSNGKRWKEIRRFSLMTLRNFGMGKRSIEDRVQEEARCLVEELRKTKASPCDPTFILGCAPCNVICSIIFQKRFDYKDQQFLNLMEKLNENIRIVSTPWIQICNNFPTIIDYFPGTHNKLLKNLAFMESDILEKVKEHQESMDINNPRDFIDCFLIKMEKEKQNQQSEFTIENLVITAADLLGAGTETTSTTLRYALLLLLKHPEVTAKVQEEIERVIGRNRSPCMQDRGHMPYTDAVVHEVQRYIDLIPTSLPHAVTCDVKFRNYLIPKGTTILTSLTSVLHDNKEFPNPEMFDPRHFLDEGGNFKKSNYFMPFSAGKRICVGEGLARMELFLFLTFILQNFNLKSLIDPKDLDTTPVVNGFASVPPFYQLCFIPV
Method in brief: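 Human CYP2C19 (5nM) with Luciferin-H EGE at 10uM (its KM) in 50mM KPO4 was preincubated with compound for 10 min at 37C. NADPH regeneration started a 60 min 37C reaction. Luciferin was read by luminescence, normalized to 57uM ketoconazole.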

SMILES | Potency [1] | activity change, negative = inhibition [2] | Potency [3] | activity, negative = inhibition [4] | Potency [5] | Potency [6] | Potency [7] | Potency [8] | activity change, negative = inhibition [3] | Potency [9] | Potency [10] | Potency [11] | Potency [12]
CCC(C)(C)c1ccc(Oc2cccc(C(=O)O)c2)cc1 | > 11.4 µM | -11.1% | inactive | -0.214% | > 46 µM | > 9.22 µM | inactive | inactive | – | – | – | – | –
CC(C)[C@]1(Cl)CC[C@@H]2[C@]3(C)CCC[C@@](C)(C(=O)O)[C@H]3C[C@H](Cl)[C@@]2(Cl)[C@H]1Cl | > 11.4 µM | -2.07% | inactive | 0.27% | > 46 µM | > 9.22 µM | inactive | inactive | – | – | – | – | –
OC[C@@H]1O[C@H](n2cnc3c(/C=C(\O)c4ccccc4)ncnc32)[C@H](O)[C@@H]1O | > 11.4 µM | -7.91% | 0.501 µM (active) | -0.249% | > 46 µM | > 9.22 µM | inactive | inactive | – | – | – | – | –
CCN(CC)CC[n+]1ccc2c(C)c3[nH]c4ccc(O)cc4c3c(C)c2c1 | > 11.4 µM | 0.748% | 3.16 µM (active) | 26.1% | > 46 µM | > 9.22 µM | inactive | inactive | – | – | – | – | –
c1ccc([P+](CC[P+](c2ccccc2)(c2ccccc2)c2ccccc2)(c2ccccc2)c2ccccc2)cc1 | > 11.4 µM | 1.2% | inactive | 7.49% | > 46 µM | > 9.22 µM | inactive | inactive | – | – | – | – | –
C[C@@]12CC[C@@H]3[C@H](CCC4=CC(=O)CC[C@]43C)[C@@H]1CC[C@@H]2C(=O)Cn1cnc2c(=S)nc[nH]c21 | > 11.4 µM | 2.82% | inactive | -2.06% | > 46 µM | > 9.22 µM | inactive | inactive | – | – | – | – | –
O=C(O)C[C@H](S)C(=O)O | > 11.4 µM | -3.09% | inactive | -8.04% | > 46 µM | > 9.22 µM | inactive | inactive | – | – | – | – | –
O=C(O)c1ccc(Cc2ccccc2C(=O)O)cc1 | > 11.4 µM | -5.89% | inactive | -2.65% | > 46 µM | > 9.22 µM | inactive | inactive | – | – | – | – | –
NC(N)=NC(N)=Nc1c(F)c(F)c(F)c(F)c1F | > 11.4 µM | 8.28% | – | 3% | > 46 µM | > 9.22 µM | inactive | inactive | 10.9% [at 2.29 µM] | – | – | – | –
NC(N)=NNC(=O)C(=O)O | > 11.4 µM | 2.05% | inactive | 2.14% | > 46 µM | > 9.22 µM | inactive | inactive | – | – | – | – | –
O=C1[C@@H]2[C@@H](C(=O)N1c1ccc(OCc3ccccc3)cc1)[C@@H]1c3ccccc3[C@@H]2[n+]2ccccc21 | > 11.4 µM | -1.52% | inactive | 4.93% | > 46 µM | > 9.22 µM | inactive | inactive | – | – | – | – | –
Cn1ncc2c(Nc3cccc(Cl)c3)nc(Nc3cccc(Cl)c3)nc21 | 7.36 µM (active) | -0.941% | 3.98 µM (active) | 4.09% | > 46 µM | > 9.22 µM | inactive | inactive | – | – | – | – | –
N=C(N)SCc1nc(-c2ccc(Cl)cc2)no1 | > 11.4 µM | 26% | 1.26 µM (active) | 17.8% | > 46 µM | > 9.22 µM | inactive | inactive | – | 3.98 µM (active) | inactive | – | –
Cc1cc(O)c(C(C)C)cc1N=Cc1ccccc1O | > 11.4 µM | 7.1% | 1.58 µM (active) | -2.05% | > 46 µM | > 9.22 µM | inactive | inactive | – | 0.631 µM (active) | inactive | 3.16 µM (active) | 0.398 µM (active)
O=C(O)/C(=C\c1ccc(O)cc1)c1cccc2ccccc12 | > 11.4 µM | 1.02% | inactive | -8.2% | > 46 µM | > 9.22 µM | inactive | inactive | – | – | – | – | –
